Measurements: PubChem BioAssay AID2061324 (National Center for Advancing Translational Sciences (NCATS), 2025)
Results filed as inconclusive are left out. Activity calls are given as the source filed them. The call rests on the fitted dose curve; in most records, active means well fitted inhibition curve with a large enough effect; inconclusive means small, poorly fitted or top-dose-only effect; inactive means flat fitted curve, though single readings scatter. Square brackets hold non-standard residues; d marks the D form. Peptide text beside a SMILES is read from it. Dolaproine = CO[C@@H]([C@@H]1CCCN1)[C@@H](C)C(=O)O; Dil = CC[C@H](C)[C@H](NC)[C@@H](CC(=O)O)OC; NMeV = CN[C@H](C(=O)O)C(C)C

Assay: Identification of antibody-drug conjugate (ADC) payloads which are substrates of ATP-binding cassette drug efflux transporters: ABCG2-HEK293-pcDNA cell line
Conditions: ABCG2-HEK293 transfected cells viability, CellTiter-Glo, 48 h
Source text: Antibody-drug conjugates (ADCs) feature an antibody recognizing a specific protein joined to a potent toxic payload. Numerous antibody-drug conjugates have received FDA approval; however, clinical resistance arises. Resistance mechanisms include decreased expression or mutation of the antibody target, impaired payload release, or increased expression of ATP-binding cassette (ABC) efflux transporters associated with multidrug resistance. We therefore sought to characterize the interaction of ABC multidrug transporters with ADC payloads. We performed a high-throughput screen with 27 common ADC payloads using cells lines expressing ABC transporters P-glycoprotein (P-gp, encoded by ABCB1) or ABCG2 (encoded by ABCG2). Confirmatory assays were also performed using cells transfected to express P-gp, ABCG2, or MRP1 (encoded by ABCC1). Several commonly used ADC payloads were substrates of P-gp, including calicheamicin gamma1, monomethyl auristatin E, DM1, and DM4. All the pyrrolobenzodiazepines tested - SJG136, SGD-1882, SG2057, and SG3199 - were substrates of P-gp, ABCG2, and MRP1. […] These findings highlight the risk of transporter-mediated resistance with certain ADC payloads and underscore the importance of selecting payloads that evade ABC transporter recognition in future ADC development.
HEK-293 cells were transfected with empty vector (pcDNA) or vector containing the human ABCB1 (MDR-19), ABCG2 (R-5), or ABCC1 gene (MRP1) and were maintained in EMEM with 2 mg/mL G418 added to maintain transporter expression. The HeLa derivative KB-3-1 and the P-gp overexpressing KB-8-5-11 subline were maintained in DMEM; KB-8-5-11 additionally received 100 ng/mL colchicine. H460 parental cells were obtained from the Division of Cancer Treatment and Diagnosis Tumor Repository, National Cancer Institute at Frederick, MD and were cultured in RPMI. The ABCG2 expressing subline H460 MX20 was generated by selecting H460 cells in 20 nM mitoxantrone. Media in all cases was supplemented with 10% FBS and 1% penicillin-streptomycin. We explored 27 common ADC payloads, in two orthogonal, paired cell line sets-a drug selected and transfected set for each transporter--to identify substrates of the ABC transporters P-gp and ABCG2. Compounds were sourced from Levena Biopharma (San Diego, CA), Selleck Chem (Houston, TX), ChemieTek (Indianapolis, IN), or Microsource Discovery Systems (Gaylordsville, CT). Screening was performed as previously described. Briefly, cells were plated at a density of 500 cells/well in 1536 well plates with compounds added using a 1536-head pin tool (Kalypsys, San Diego CA). Cells were incubated with cytotoxic drugs and processed with CellTiter Glo reagent (Promega, Madison, WI) to determine viability after 48 hours. P-gp substrates were identified by comparing compound activity between paired sets of low-expressing (sensitive) and over-expressing (resistant) cell lines.

| SMILES | Potency |
| --- | --- |
| COc1cc2cc(c1Cl)N(C)C(=O)C[C@H](O)[C@]1(C)O[C@H]1[C@H](C)C1C[C@@](O)(NC(=O)O1)[C@H](OC)/C=C/C=C(\C)C2 | 4750 nM (active) |
| COc1cccc2c1C(=O)c1c(O)c3c(c(O)c1C2=O)C[C@@](O)(C(=O)CO)C[C@@H]3O[C@H]1C[C@H]2[C@H](O[C@@H]3[C@@H](OC)OCCN32)[C@H](C)O1 | 0.2 nM (active) |
| COC(=O)c1cc2c3c(cc(O)c2[nH]1)N(C(=O)c1cc2cc(OC)c(OC)c(OC)c2[nH]1)CC3CCl (stereo unspecified) | 3.4 nM (active) |
| CC(C)(C)OC(=O)Nc1ccc2[nH]c(C(=O)N3C[C@@H](CCl)c4c3cc(O)c3ccccc43)cc2c1 | 16.9 nM (active) |
| CC[C@H](C)[C@@H]([C@H](N)CC(=O)N1CCC[C@H]1[C@H](OC)[C@@H](C)C(=O)N[C@@H](Cc1ccccc1)c1nccs1)N(C)C(=O)[C@@H](NC(=O)[C@H](C(C)C)N(C)C)C(C)C | 6 nM (active) |
| CN(C)CCOc1ccc2[nH]c(C(=O)N3C[C@@H](CCl)c4c3cc(O)c3ccccc43)cc2c1 | 0.8 nM (active) |
| CC[C@]1(O)CC2CN(CCc3c([nH]c4ccccc34)[C@@](C(=O)OC)(c3cc4c(cc3OC)N(C)[C@H]3[C@@](O)(C(=O)OC)[C@H](OC(C)=O)[C@]5(CC)C=CCN6CC[C@]43[C@@H]65)C2)C1 (stereo partly specified) | 300 nM (active) |
| CCN(C(C)=O)[C@H]1CO[C@@H](O[C@H]2[C@H](O[C@H]3C#C/C=C\C#C[C@]4(O)CC(=O)C(NC(=O)OC)=C3/C4=C\CSSSC)O[C@H](C)[C@@H](NO[C@H]3C[C@H](O)[C@H](SC(=O)c4c(C)c(I)c(O[C@@H]5O[C@@H](C)[C@H](O)[C@@H](OC)[C@H]5O)c(OC)c4OC)[C@@H](C)O3)[C@@H]2O)C[C@@H]1OC | 2.7 nM (active) |
| CCN[C@H]1CO[C@@H](O[C@H]2[C@H](O[C@H]3C#C/C=C\C#C[C@]4(O)CC(=O)C(NC(=O)OC)=C3/C4=C\CSSSC)O[C@H](C)[C@@H](NO[C@H]3C[C@H](O)[C@H](SC(=O)c4c(C)c(I)c(O[C@@H]5O[C@@H](C)[C@H](O)[C@@H](OC)[C@H]5O)c(OC)c4OC)[C@@H](C)O3)[C@@H]2O)C[C@@H]1OC | 1.1 nM (active) |
| CC[C@H](C)[C@@H]([C@@H](CC(=O)N1CCC[C@H]1[C@H](OC)[C@@H](C)C(=O)N[C@@H](Cc1ccccc1)C(=O)O)OC)N(C)C(=O)[C@@H](NC(=O)[C@@H](NC)C(C)C)C(C)C (H-[NMeV]V[Dil][Dolaproine]F-OH) | 3360 nM (active) |
| Cc1nc(Nc2ncc(C(=O)Nc3c(C)cccc3Cl)s2)cc(N2CCN(CCO)CC2)n1 | 4750 nM (active) |
